Results reported in PubChem BioAssay AID1259240 (Keith Lab, Institute of Cancer Science, University of …, 2017).
A number with no mark means an inactive call. Active and inactive are the calls of the source. Rule as the data show it: active = fold change mostly below about -2 (no sharp cut-off); inactive = mostly above about -1.8.

Assay: TERT promoter activity modulators, primary screen, cell-based, luciferase reporter, human (AID 1259240)
Details: A2780 TERT promoter luciferase reporter, 16 h; at 20 µM, fold versus average of vehicle-only wells

Row | SMILES | fold change
1 | COc1cc(OC)cc(-c2cc(N3C(=O)Nc4ccccc4N3O)n[nH]2)c1 | -1.25
2 | O=C(NCCc1c[nH]c2ccccc12)c1cc2ccccn2n1 | 1.7
3 | CCOc1cc(C2c3c(oc4ccc(F)cc4c3=O)C(=O)N2Cc2ccc(F)cc2)ccc1O (stereo not given) | -3.2 (active)
4 | Cc1nc(SCC(=O)Nc2ccc([N+](=O)[O-])cc2)c2c(=O)n(C)c(=O)n(C)c2n1 | -1.11
5 | Cc1ccc(N2CN=c3s/c(=C4\C(=O)Nc5ccccc54)c(=O)n3C2)cc1 | -1.33
6 | CCN1C(=O)C(O)(CC(=O)c2ccc3c(c2)OCCO3)c2ccccc21 (stereo not given) | -1.17
7 | CC1CCCCC1NC(=O)CN(C)S(=O)(=O)c1ccc2c(c1)CCC(=O)N2 (stereo not given) | 1.04
8 | CC1=CC2=NC(=O)/C(=C\c3cc(C)n(-c4ccccc4F)c3C)C(=N)N2O1 | -1.81
9 | CCc1c(C)sc(NC(=O)c2cc(C)no2)c1C#N | 1.32
10 | CC(=O)c1cccc(Nc2nc(-c3c(C)nc4cc(C)ccn34)cs2)c1 | -2.84 (active)
11 | COCCN1C(=O)C(=O)/C(=C(\O)c2ccc(C)cc2)C12C(=O)N(C)c1ccccc12 (stereo not given) | -1.06
12 | Brc1cccc(-c2nc3cnccn3c2NC2CCCCC2)c1 | -1.11
13 | CN1CCN(C(=O)c2ccc3c(Cl)c4c(nc3c2)CCC4)CC1 | 1.03
14 | CCS(=O)(=O)Nc1ccc(C2=NN(S(=O)(=O)c3ccc(F)cc3)C(c3cccs3)C2)cc1 (stereo not given) | 1.07
15 | COc1cccc(CNc2nc3ccccc3n3cnnc23)c1 | 1.12
